Screens: PubChem BioAssay, several laboratories
Hits are enriched below; roughly 3% of the tested compounds scored in any of these assays.
BH1578 lux ind – inducers of Vibrio cholerae quorum light production without autoinducers, primary screen, BH1578 luxS cqsA deficient, single point; V. cholerae BH1578 lux reporter, luminescence, 6 h; actives 0.16% (n = 350,000); activation, % at 18.7 µM; AID 588436, 2011; in the data active = activation mostly above about 9.7%, no sharp cut-off
BioA inh – M. tuberculosis BioA enzyme inhibitors, primary screen, biochemical, plate reader, single point, HTS; 7,8-diaminopelargonic acid synthase BioA (Mycobacterium tuberculosis); purified M. tuberculosis BioA enzyme; inhibition, % at 9.99 µM; actives 0.096% (n = 360,000); in the data active = inhibition above about 40%
GDH-TPI inh – GDH-TPI coupling enzyme inhibitors, primary screen, artefact control for M. tuberculosis FBA inhibitor project, biochemical, absorbance, full deck; GDH-TPI coupled enzyme counterscreen, NADH absorbance; inhibition, % at 4.8 µM; actives 1.2% (n = 360,000); AID 588335, 2011; in the data active = inhibition above about 30%
Mtb FBA inh – Mtb FBA enzyme inhibitors, primary screen, biochemical, fluorescence, strain H37Rv; Fructose-bisphosphate aldolase (Mycobacterium tuberculosis (strain ATCC 25618 / H37Rv)), …; inhibition, % at 1 µM; actives 2.3% (n = 360,000); purified M. tuberculosis FBA, fluorescence read-out; AID 588726, 2011; in the data active = inhibition above about 27%
Target sequence (P9WQA3 whole entry, looked up): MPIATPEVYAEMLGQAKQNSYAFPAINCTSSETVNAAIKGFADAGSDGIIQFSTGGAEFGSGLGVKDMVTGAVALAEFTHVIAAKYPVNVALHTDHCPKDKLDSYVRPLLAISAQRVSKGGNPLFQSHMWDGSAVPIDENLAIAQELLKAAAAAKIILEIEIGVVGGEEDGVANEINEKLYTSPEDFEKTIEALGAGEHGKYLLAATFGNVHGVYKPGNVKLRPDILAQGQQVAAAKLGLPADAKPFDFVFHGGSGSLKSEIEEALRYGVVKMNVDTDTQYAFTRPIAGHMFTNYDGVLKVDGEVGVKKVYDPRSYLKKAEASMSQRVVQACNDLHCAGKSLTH
Of the large screens only hits and unclear results are named; the others gave an inactive call.

O=C(Cc1ccccn1)N[C@@H]1CC[C@@H](CC(=O)N2CCCCC2)O[C@@H]1CO	none (no result: BH1578 lux ind, GDH-TPI inh, Mtb FBA inh)
C[C@H](CO)N1C[C@H](C)[C@@H](CN(C)C(=O)Nc2ccc3c(c2)OCO3)Oc2ccc(NS(=O)(=O)c3cn(C)cn3)cc2CC1=O	none (no result: BH1578 lux ind, GDH-TPI inh, Mtb FBA inh)
C=CCc1cccc(C=Nc2c[nH]c(=O)[nH]c2=O)c1O	none
Cc1cc(C)c(S(=O)(=O)ON2C(=O)c3ccccc3C2=O)cc1C	Mtb FBA inh 37.5
COc1cccc(-n2c(C)cc(/C=C3\C(=N)N4N=C(CC(=O)N5CCOCC5)SC4=NC3=O)c2C)c1	GDH-TPI inh 31.1
COc1cc(/C=C2/C(=N)N3N=C(CC(=O)N4CCOCC4)SC3=NC2=O)ccc1OC(C)c1ccccc1 (configuration not stated)	none
CCCCNC(=O)c1nc(-c2ccncc2)oc1-c1ccccc1	Mtb FBA inh active (no result: BH1578 lux ind, GDH-TPI inh)
COC(=O)Cc1c(C)c2c(OCc3nn[nH]n3)cc(C)cc2oc1=O	Mtb FBA inh 172
C[C@@H]1CN([C@H](C)CO)C(=O)c2cccc(NS(=O)(=O)c3cn(C)cn3)c2O[C@@H]1CN(C)S(=O)(=O)c1cccs1	none (no result: BH1578 lux ind, GDH-TPI inh, Mtb FBA inh)
CCOc1ccc2nc(C(C)O)[nH]c2c1 (configuration not stated)	none
COc1ccc(-c2nc(C#N)c(NCC3CCCO3)o2)cc1 (configuration not stated)	Mtb FBA inh 177.2
Cc1cccc(-c2ccc(C=Nc3c(C)n(C)n(-c4ccccc4)c3=O)o2)c1	GDH-TPI inh 37
CCCCN(CC)CCNC(=S)Nc1ccc2nc(N3CCN(C)CC3)cc(C)c2c1	none
O=C(Cn1cc(COc2c(F)c(F)c(Br)c(F)c2F)nn1)c1ccc(O)cc1	GDH-TPI inh 31.1
Oc1ccc(C=Nc2ccccc2-c2nc3ccccc3[nH]2)cc1	Mtb FBA inh active (no result: BioA inh)
C[C@H](CO)N1C[C@H](C)[C@H](CN(C)CC2CCCCC2)Oc2ccc(NC(=O)Nc3cccc4ccccc34)cc2C1=O	none (no result: BH1578 lux ind, GDH-TPI inh, Mtb FBA inh)
CCOC(=O)Cc1csc(NC(=O)c2cc3c(s2)CCCC3)n1	GDH-TPI inh 31
COc1ccc(NC(=O)Nc2ccc3c(c2)C(=O)N([C@H](C)CO)C[C@@H](C)[C@H](CN(C)S(=O)(=O)c2ccccc2)OCCCC[C@@H](C)O3)cc1	none (no result: BH1578 lux ind, GDH-TPI inh, Mtb FBA inh)
Cc1cccc(N=Cc2c(O)n(-c3ccccc3C)c(=O)[nH]c2=O)c1	GDH-TPI inh 47.8
N/C(=N\N=C\c1cccc([N+](=O)[O-])c1)c1nonc1N	none
Cc1cc(OCC(=O)NCc2ccc(S(N)(=O)=O)cc2)c2c3c(c(=O)oc2c1)CCC3	Mtb FBA inh 40.4
Cc1ccc(C(=O)/C=C/N(C)C)cn1	GDH-TPI inh 31.4
CN(C)CC(=O)N1CCCCN2[C@H](CO)[C@H](c3ccc(/C=C/c4ccccc4)cc3)[C@@H]2C1	none (no result: BH1578 lux ind, GDH-TPI inh, Mtb FBA inh)
Cc1cc(=O)n2[nH]c(-c3ccccc3)cc2n1	none
Cc1ccc(C(=O)NC(=S)NNC(=O)c2ccccc2)cc1	none
COc1ccc(C(=O)N(CN2CCCC2=O)c2ccc(C)cc2)cc1	none
CCCN(C)C[C@@H]1Oc2cc(C#CC3CCCCC3)ccc2S(=O)(=O)N([C@@H](C)CO)C[C@H]1C	none (no result: BH1578 lux ind, GDH-TPI inh, Mtb FBA inh)
CCOC(=O)c1c(N)n(C2CC(C)(C)NC(C)(C)C2)c2nc3ccccc3nc12	Mtb FBA inh 154.5
CCOC(=O)c1cn(Cc2ccccc2)nc1-c1ccccc1	none (no result: BioA inh)
O=S(=O)(N/N=C\C=C\c1ccccc1)c1ccc(Cl)cc1	GDH-TPI inh 58.8
CCOC(=O)Cc1csc(NC(=O)c2cnc3sc(C)cn3c2=O)n1	GDH-TPI inh 54
CSc1ccccc1NC(=O)Nc1cccc(Cl)c1	none
CCCCOCCCn1c(N)c(C(=O)OC(C)COC)c2nc3ccccc3nc21 (configuration not stated)	Mtb FBA inh 121
c1ccc2nc3c(nc2c1)[nH]c1ccccc13	none
Cc1ccc(Cn2c(=N)c(C(=O)NCCN3CCOCC3)cc3c(=O)n4ccccc4nc32)cc1	none
Cc1ccc(N2C(=O)C3CCCN3C2=S)cc1Cl (configuration not stated)	Mtb FBA inh 152
O=C(C[C@@H]1CC[C@H]2[C@@H](COC[C@H](O)CN2C(=O)Nc2cccc(Cl)c2)O1)NCC1CCCCC1	none (no result: BH1578 lux ind, GDH-TPI inh, Mtb FBA inh)
Cc1ccc(S(=O)(=O)ON2C(=O)c3ccccc3C2=O)c(C)c1	Mtb FBA inh 39.9 (no result: BioA inh)
COc1ccc(NC(=O)c2ccc(-c3ccc(C(C)=O)cc3)o2)cn1	GDH-TPI inh 31.8
COc1cc(/C=N/NC(=O)CC#N)cc(Br)c1O	Mtb FBA inh active (no result: BioA inh)
Cc1cc(/C=C2\NC(=O)NC2=O)c(C)n1-c1ccc(N2CCOCC2)cc1	none
CCCN(C)C[C@@H]1Oc2ncc(-c3ccccc3F)cc2C(=O)N([C@H](C)CO)C[C@H]1C	none (no result: BH1578 lux ind, GDH-TPI inh, Mtb FBA inh)
N=C1c2c(cc(=O)n3c2[nH]c2ccccc23)CN1CCN1CCOCC1	Mtb FBA inh active
CCCc1cc(NCCCCO)n2c(nc3ccccc32)c1C#N	Mtb FBA inh 177.8
COc1ccccc1C#Cc1ccc2c(=O)c3ccccc3n(C)c2c1	none
CNc1cncc(-c2cccnc2)n1	Mtb FBA inh active
Cc1cc2cc(C(c3nnnn3CC3CCCO3)N3CCCc4ccccc43)c(=O)[nH]c2cc1C (configuration not stated)	GDH-TPI inh 33.9
COc1ccc(S(=O)(=O)N(C)C[C@@H]2OCCCC[C@@H](C)Oc3ccc(NS(=O)(=O)c4ccc(C)cc4)cc3C(=O)N([C@@H](C)CO)C[C@@H]2C)cc1	none (no result: BH1578 lux ind, GDH-TPI inh, Mtb FBA inh)
CCOC(=O)C1Cn2c(nc3c(c2=O)C(C)(C)Cc2ccccc2-3)S1 (configuration not stated)	none (no result: BH1578 lux ind)
CCOC(=O)C1CCCN(C(=O)c2cc(-c3ccncc3)nc3ccccc23)C1 (configuration not stated)	none
COc1ccccc1C(=O)N1CCN(Cc2ccc3c(c2)OCO3)CC1	none
O=C(COC(=O)c1ccc(F)cc1Cl)NC1CCS(=O)(=O)C1 (configuration not stated)	none
Clc1ccccc1NN=Cc1ccccn1	GDH-TPI inh 47
Cc1noc(C)c1S(=O)(=O)N(C)C[C@H]1Oc2ccc(NS(=O)(=O)c3cn(C)cn3)cc2C(=O)N([C@@H](C)CO)C[C@H]1C	none (no result: BH1578 lux ind, GDH-TPI inh, Mtb FBA inh)
CCOC(=O)c1c(N)n(CCN2CCCCC2)c2nc3ccccc3nc12	Mtb FBA inh 163.6
CCc1nc2scc(-c3ccccc3)c2c(=O)n1N	none
Cc1noc(C)c1NC(=O)Nc1cccc2c1O[C@@H](CN(C)C(=O)NC(C)C)[C@@H](C)CN([C@@H](C)CO)C2=O	none (no result: BH1578 lux ind, GDH-TPI inh, Mtb FBA inh)
COc1ccc(NC(=O)N(C)C[C@H]2Oc3ccc(NC(=O)NC4CCCCC4)cc3CC(=O)N([C@H](C)CO)C[C@@H]2C)cc1	none (no result: BH1578 lux ind, GDH-TPI inh, Mtb FBA inh)
COc1ccccc1-c1c(C)oc2c(CN3CCCCC3C)c(O)ccc2c1=O (configuration not stated)	Mtb FBA inh 145.0
N=c1c(S(=O)(=O)c2ccc(Br)cc2)cc2c(=O)n3ccccc3nc2n1CCN1CCOCC1	Mtb FBA inh active (no result: BioA inh)
